# Unmarked numbers belong to inactive results. Active and inactive are the calls of the source.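 The calls were made as follows, unless noted: active = compounds that lower viability of the colon cancer cells in the luminescence readout, with no numeric limit stated; inactive = the rest.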
# Experiment: HCT116 colon cancer cell growth inhibition, primary screen, CellTiter-Glo luminescence, NPC library (AID 1117342;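 active = compounds that lower survival of HCT116 colon cancer cells in the luminescence readout, no numeric limit stated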)
# Conditions: at 20 µM (top of the series)
row,Compound,inhibition of viability
1,COCc1c(C(C)C)nc(C(C)C)c(/C=C/[C@@H](O)C[C@@H](O)CC(=O)O)c1-c1ccc(F)cc1,112% (active)
2,CC(C)(C)C(O)/C=C/c1ccc2c(c1)OCO2 (stereo not drawn),11.7%
3,Cc1ccnc2c1NC(=O)c1cccnc1N2C1CC1,6.5%
4,CCOc1cc(CC(=O)N[C@@H](CC(C)C)c2ccccc2N2CCCCC2)ccc1C(=O)O,29.7%
5,Nc1c2c(nc3c1CCC3)CCCC2,1%
6,CCOC(=O)OC(C)OC1=C(C(=O)Nc2ccccn2)N(C)S(=O)(=O)c2ccccc21 (stereo not drawn),8.6%
7,CN1CCN(c2c(F)cc3c(=O)c(C(=O)O)cn4c3c2SCC4)CC1,7.2%
8,Cc1nc2n(c(=O)c1CCN1CCC(c3noc4cc(F)ccc34)CC1)CCCC2,24.2%
9,O=C(O)/C=C/c1ccc(Cn2ccnc2)cc1,6.1%
10,O=C(NCCO[N+](=O)[O-])c1cccnc1,6%
11,Cc1nc2ccc(CN(C)c3ccc(C(=O)N[C@@H](CCC(=O)O)C(=O)O)s3)cc2c(=O)[nH]1,78.2% (active)
12,CCCN1CCCC[C@H]1C(=O)Nc1c(C)cccc1C,3.1%
13,COc1cc2c(cc1OC)C(=O)C(CC1CCN(Cc3ccccc3)CC1)C2 (stereo not drawn),49.6%
14,N#Cc1ccc(C(c2ccc(C#N)cc2)n2cncn2)cc1,9.8%
15,Cc1[nH]cnc1CN1CCc2c(c3ccccc3n2C)C1=O,-1.8%

# Experiment: CellTiter-Glo luminescent readout of SW480 viability loss, NPC library primary (AID 1117343)
# Conditions: CellTiter-Glo luminescence; at 20 µM (top of the series)
row,Compound,viability decrease (inhibition)
1,CNNCc1ccc(C(=O)NC(C)C)cc1,5.8% (active)
2,Nc1nc2c(ncn2CCC(CO)CO)c(=O)[nH]1,47.6%
3,O=C1CC2(CCCC2)CC(=O)N1CCNCC1COc2ccccc2O1 (stereo not drawn),14.5%
4,Cn1nnc2c(C(N)=O)ncn2c1=O,-3.8%
5,O=C1[C@H]2CCCC[C@H]2C(=O)N1CCCCN1CCN(c2nsc3ccccc23)CC1,115% (active)
6,O=C(O)CCNC(=O)c1ccc(N=Nc2ccc(O)c(C(=O)O)c2)cc1,57.8% (active)
7,CC(Oc1c(Cl)cccc1Cl)C1=NCCN1 (stereo not drawn),12.5%
8,CN1CCN(C2=Nc3cc(F)ccc3Cc3ccccc32)CC1,26.9%
9,COC(=O)C1=C(C)NC(C)=C(C(=O)OC(C)C)C1c1cccc2nonc12 (stereo not drawn),20.8%
10,CCOc1cc(N)c(Cl)cc1C(=O)NCC1CN(Cc2ccc(F)cc2)CCO1 (stereo not drawn),44.8%
11,O=c1c(-c2ccccc2)c1-c1ccccc1,106% (active)
12,O=C1Nc2ccc(Cl)cc2[C@@](C#CC2CC2)(C(F)(F)F)O1,114% (active)
13,Nc1nc(N)nc(-c2cc(Cl)ccc2Cl)n1,-12.5%
14,OCCOCCN1CCN(C2=Nc3ccccc3Sc3ccccc32)CC1,14%
15,CC(=O)Nc1ccc(CC(=O)O)cc1,16.5%
16,O=c1[nH]cnc2c1ncn2[C@H]1CC[C@@H](CO)O1,-7.8%
17,COC(=O)C1=C(C)NC(C)=C(C(=O)O[C@@H]2CCCN(Cc3ccccc3)C2)[C@@H]1c1cccc([N+](=O)[O-])c1,131% (active)
18,Cc1c(O)cccc1C(=O)N[C@@H](CSc1ccccc1)[C@H](O)CN1C[C@H]2CCCC[C@H]2C[C@H]1C(=O)NC(C)(C)C,158% (active)
19,CCc1nn(CCCN2CCN(c3cccc(Cl)c3)CC2)c(=O)n1CCOc1ccccc1,91.5% (active)

row,Compound,viability decrease (inhibition)
1,Nc1[nH]c(=O)ncc1F,-13.1%
2,O=C1CCc2ccc(OCCCCN3CCN(c4cccc(Cl)c4Cl)CC3)cc2N1,112% (active)
3,COc1cc(C(=O)NC2CCCNC2)cc(OC)c1OC (stereo not drawn),37.5%
4,COc1ccc(C(=O)NCc2ccc(OCCN(C)C)cc2)cc1OC,-4.6%
5,COCc1c(C(C)C)nc(C(C)C)c(/C=C/[C@@H](O)C[C@@H](O)CC(=O)O)c1-c1ccc(F)cc1,151% (active)
6,CC(C)(C)C(O)/C=C/c1ccc2c(c1)OCO2 (stereo not drawn),-0.9%
7,Cc1ccnc2c1NC(=O)c1cccnc1N2C1CC1,-13.1%
8,CCOc1cc(CC(=O)N[C@@H](CC(C)C)c2ccccc2N2CCCCC2)ccc1C(=O)O,68.3% (active)
9,Nc1c2c(nc3c1CCC3)CCCC2,4.4%
10,CCOC(=O)OC(C)OC1=C(C(=O)Nc2ccccn2)N(C)S(=O)(=O)c2ccccc21 (stereo not drawn),-18.8%
11,CN1CCN(c2c(F)cc3c(=O)c(C(=O)O)cn4c3c2SCC4)CC1,-18.1%
12,Cc1nc2n(c(=O)c1CCN1CCC(c3noc4cc(F)ccc34)CC1)CCCC2,41.5%
13,O=C(O)/C=C/c1ccc(Cn2ccnc2)cc1,9.3%
14,O=C(NCCO[N+](=O)[O-])c1cccnc1,0.2%
15,Cc1nc2ccc(CN(C)c3ccc(C(=O)N[C@@H](CCC(=O)O)C(=O)O)s3)cc2c(=O)[nH]1,117% (active)
16,CCCN1CCCC[C@H]1C(=O)Nc1c(C)cccc1C,-17%
17,COc1cc2c(cc1OC)C(=O)C(CC1CCN(Cc3ccccc3)CC1)C2 (stereo not drawn),69.8% (active)
18,N#Cc1ccc(C(c2ccc(C#N)cc2)n2cncn2)cc1,-2.1%
19,Cc1[nH]cnc1CN1CCc2c(c3ccccc3n2C)C1=O,42.2%

# Reference: PubChem BioAssay
